# Experimental data: PubChem BioAssay (NCATS)
# Results filed as inconclusive are left out. Entries that show only a call come without a potency. Active and inactive are the calls of the source. Unless noted, the call rests on the fitted dose curve.
# Assays:
# [1] = qHTS for Inhibitors of the Functional Ribonucleoprotein Complex (vRNP) of Lassa (LASV) Arenavirus: LASV Primary Screen - GLuc reporter signal (AID 1347082; calls by dose curve; tested in HEK293 reporter line; further: nearly all actives have a fitted effect of over 60% in size)
# [2] = qHTS for Inhibitors of the Functional Ribonucleoprotein Complex (vRNP) of Lassa (LASV) Arenavirus: Viability assay - alamar blue signal for LASV Primary Screen (AID 1347083; calls by dose curve; tested in HEK293 reporter line; further: nearly all actives have a fitted effect of over 80% in size)
# [3] = qHTS for Inhibitors of the Functional Ribonucleoprotein Complex (vRNP) of Lymphocytic Choriomeningitis Arenaviruses (LCMV): Viability assay - alamar blue signal for LCMV Primary Screen (AID 1347085; calls by dose curve; tested in HEK293 reporter line; further: nearly all actives have a fitted effect of over 80% in size)
# [4] = target: Nucleoprotein (Lymphocytic choriomeningitis virus (strain Armstrong)) (UniProt P09992); test: qHTS for Inhibitors of the Functional Ribonucleoprotein Complex (vRNP) of Lymphocytic Choriomeningitis Arenaviruses (LCMV): LCMV Primary Screen - GLuc reporter signal (AID 1347086); further: nearly all actives have a fitted effect of over 70% in size
# Potency means the concentration at half of the fitted maximal effect.
# Nucleoprotein (Lymphocytic choriomeningitis virus (strain Armstrong)), sequence (P09992 whole entry, looked up): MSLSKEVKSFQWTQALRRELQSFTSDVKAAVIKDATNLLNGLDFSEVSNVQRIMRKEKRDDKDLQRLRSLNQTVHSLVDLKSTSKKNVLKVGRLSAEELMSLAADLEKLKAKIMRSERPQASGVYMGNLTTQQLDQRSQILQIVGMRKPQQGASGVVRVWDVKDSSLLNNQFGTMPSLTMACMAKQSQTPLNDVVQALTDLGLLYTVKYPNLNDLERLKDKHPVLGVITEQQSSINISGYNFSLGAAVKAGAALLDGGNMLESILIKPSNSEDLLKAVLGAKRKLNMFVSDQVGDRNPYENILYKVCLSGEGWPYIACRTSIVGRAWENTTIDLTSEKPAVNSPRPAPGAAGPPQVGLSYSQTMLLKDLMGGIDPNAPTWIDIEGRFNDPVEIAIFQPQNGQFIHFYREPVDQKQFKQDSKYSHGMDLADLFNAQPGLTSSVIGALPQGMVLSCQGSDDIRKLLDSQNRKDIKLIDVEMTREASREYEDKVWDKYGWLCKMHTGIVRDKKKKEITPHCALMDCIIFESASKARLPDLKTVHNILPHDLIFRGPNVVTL
Compound,Potency [1],Potency [2],Potency [3],Potency [4]
CCCC/C=C/C=C\C=O,inactive,inactive,inactive,inactive
C[C@]12CCC3C(CC[C@H]4C[C@@H](O)CC[C@]34C)C1C[C@@H](O)C2=O (stereo partly drawn),inactive,inactive,inactive,inactive
O=C1c2c(O)cc(O)cc2O[C@H](c2cc(O)c(O)c(O)c2)[C@H]1O,inactive,inactive,inactive,inactive
CCCC(=O)OCC,inactive,inactive,inactive,inactive
O=C1CCC[C@H]2[C@@H]3CCCN4CCC[C@H](CN12)[C@H]34,inactive,inactive,inactive,inactive
CC(=O)NCC(=O)N1[C@H]2CC[C@H]1c1cc(Nc3ncc(C(F)(F)F)c(NC4CCC4)n3)ccc12,inactive,3.43 µM (active),9.68 µM (active),inactive
CCCCN(CCCC)CC(O)c1cc(Cl)cc2c1-c1ccc(Cl)cc1C2=Cc1ccc(Cl)cc1 (stereo not drawn),inactive,inactive,inactive,inactive
COc1cc(/C=C/C(=O)OC[C@H]2O[C@H](OC3(CO)OC(CO)C(O)C3O)[C@H](O)[C@@H](O)[C@@H]2O)ccc1O (stereo partly drawn),inactive,inactive,inactive,inactive
SC1CCCC1,inactive,inactive,inactive,inactive
CC1=CCCC(C)(C)C12CCC(C)O2 (stereo not drawn),inactive,inactive,inactive,inactive
COC(=O)C1(Cc2ccc(O)cc2)OC(=O)C(O)=C1c1ccc(O)cc1 (stereo not drawn),inactive,inactive,inactive,inactive
O=C(/C=C/c1ccc(O)c(O)c1)c1ccc(O)cc1O,inactive,inactive,inactive,inactive
c1ccc2c3c([nH]c2c1)C1(CCCCC1)NCC3,inactive,inactive,inactive,inactive
C[C@H](CCC(=O)NCC(=O)O)[C@H]1CC[C@H]2[C@@H]3[C@H](O)C[C@@H]4C[C@H](O)CC[C@]4(C)[C@H]3C[C@H](O)[C@]12C,inactive,inactive,inactive,inactive
Cc1c(O)c2c(c(C(=O)/C=C/c3ccccc3)c1O)OC(C)(C)C=C2,inactive,inactive,inactive,inactive
CC1=CC2OC3CC4OC(=O)C=CC=CC(=O)OCCC(C)C(O)C(=O)OCC2(CC1O)C4(C)C31CO1 (stereo not drawn),inactive,inactive,inactive,inactive
CC(C)c1noc(N2CCC(COc3ccc(-c4ccc(S(C)(=O)=O)cc4)nc3)CC2)n1,inactive,inactive,inactive,inactive
CCCCCCC(=O)OCC,inactive,inactive,inactive,inactive
CC(C)(O)C1CC[C@@]2(C)C3CCC4[C@@]5(C)CCCC(C)(C)C5C(O)C[C@]4(C)[C@]3(C)CC[C@@H]12 (stereo partly drawn),inactive,inactive,inactive,inactive
C[C@@H]1CC[C@]2(C(=O)O[C@@H]3O[C@H](CO)[C@@H](O)[C@H](O)[C@H]3O)CC[C@]3(C)C(=CCC4[C@@]5(C)C[C@@H](O)[C@H](O)[C@@](C)(C(=O)O[C@@H]6[C@H](O)C[C@@]7(C)C(CC[C@]8(C)C7CC=C7[C@H]9[C@](C(=O)O[C@@H]%10O[C@H](CO)[C@@H](O)[C@H](O)[C@H]%10O)(CC[C@@H](C)[C@@]9(C)O)CC[C@]78C)[C@@]6(CO)C(=O)O)C5CC[C@]43C)[C@@H]2[C@]1(C)O (stereo partly drawn),inactive,inactive,inactive,inactive
CC[C@H]1NC(=O)[C@@H](NC(=O)c2ncccc2O)[C@@H](C)OC(=O)[C@H](c2ccccc2)NC(=O)[C@@H]2CC(=O)CCN2C(=O)[C@H](Cc2ccccc2)N(C)C(=O)[C@@H]2CCCN2C1=O,inactive,inactive,inactive,inactive

Compound,Potency [1],Potency [2],Potency [3],Potency [4]
CC/C=C\CCCCO,inactive,inactive,inactive,inactive
CCCSSCCC,inactive,inactive,inactive,inactive
CCCCCC1CCCC(=O)O1 (stereo not drawn),inactive,inactive,inactive,inactive
CC(=O)OCC=C(C)C,inactive,inactive,inactive,inactive
CC(=O)c1ccc(-c2cccs2)s1,inactive,inactive,inactive,inactive
CC(C)=CC(=O)O[C@@H]1Cc2cc3ccc(=O)oc3cc2OC1(C)C,inactive,inactive,inactive,inactive
CNc1nc(-c2ccc3c(N)n[nH]c3c2)cc(N2C[C@@H](C(=O)NC3CCCCC3)CC[C@@H]2C)n1,inactive,24.3 µM (active),38.5 µM (active),inactive
C=C(CO)CC1CC(O)[C@]2(C)OC3CC4OC5C[C@]6(C)O[C@]7(C)CCC8OC9C[C@]%10(C)OC%11C(C)=CC(=O)OC%11CC%10OC9C[C@@H](C)C8OC7CC6O[C@]5(C)C/C=C\C4OC3CC2O1 (stereo partly drawn),inactive,inactive,inactive,inactive
NC(C(=O)O)C1ON=C(Cl)C1O (stereo not drawn),inactive,inactive,inactive,inactive
COc1cccc(OC)c1,inactive,inactive,inactive,inactive
C#CCCCCCCCCCCCc1ccco1,inactive,inactive,inactive,inactive
CCCCCCCCCCOC(C)=O,inactive,inactive,inactive,inactive
CC(CCC(=O)O)C1CCC2C3CC(O)C4CC(O)CC[C@]4(C)C3CCC12C (stereo partly drawn),inactive,inactive,inactive,inactive
CC(=O)O[C@@H]1CC2C(C)(C)C(=O)C=C[C@]2(C)C2CC[C@]3(C)C(=CC[C@H]3C3CO[C@@H](C(C)(C)O)[C@H](O)C3)[C@@]21C (stereo partly drawn),inactive,inactive,inactive,inactive
COC(=O)c1ccc(N2CC3CNC(=O)C2(C(=O)OC)N3C)cc1 (stereo not drawn),inactive,inactive,inactive,inactive
CCN1C[C@]2(COC)CC[C@H](O)[C@@]34C5C[C@@H]6[C@@H](OC)C[C@@](O)(C5[C@H]6O)[C@](O)([C@@H](OC)C23)[C@@H]14 (stereo partly drawn),inactive,inactive,inactive,inactive
C=CC(C)(C)O[C@@H]1O[C@H](CO)[C@@H](O)[C@H](O)[C@H]1O,inactive,inactive,inactive,inactive
CC12CCC(=O)C=C1C(O)CC1C2CCC2(C)C1CCC2(O)C(=O)CO (stereo not drawn),inactive,inactive,inactive,inactive
CC1=CC(C/C(C)=C/COc2ccc3ccc(=O)oc3c2)OC1=O (stereo not drawn),inactive,inactive,inactive,inactive
CC(C)c1ccc(C=O)cc1,inactive,inactive,inactive,inactive
C=C1[C@H]2CC[C@@H]3[C@H]2C(C)(C)CCC[C@]13C,inactive,inactive,inactive,inactive

Compound,Potency [1],Potency [2],Potency [3],Potency [4]
COc1ccc2c(c1)c(=O)cc(-c1ccccc1)n2C,inactive,inactive,inactive,inactive
C=C1C2C[C@H](O)C(C)(C)[C@@]2(O)[C@H](O)C[C@]23C[C@@](C)(O)[C@H](CC[C@H]12)[C@H]3O (stereo partly drawn),inactive,inactive,inactive,inactive
CC12CCC(C1)C(C)(C)C2O (stereo not drawn),inactive,inactive,inactive,inactive
CC1(C)CCC[C@@]2(C)[C@@H]1CC[C@@]1(C)OC(=O)C[C@H]21,inactive,inactive,inactive,inactive
Nc1nc(Cl)nc2c1ncn2[C@@H]1O[C@H](CO)C(O)[C@H]1O (stereo partly drawn),inactive,inactive,inactive,inactive
CCCCOC(=O)C(C)OC(=O)CCC (stereo not drawn),inactive,inactive,inactive,inactive
CC12CCC3C(CCC4CC(O)CCC43C)C1CC(O)C2 (stereo not drawn),inactive,inactive,inactive,inactive
O=c1[nH]cnc2c1ncn2C1OCC(O)C(O)C1O (stereo not drawn),inactive,inactive,inactive,inactive
Cc1nc(Nc2n[nH]c3c2CN(C(=O)N[C@H](CN(C)C)c2ccccc2)C3(C)C)c2sccc2n1,7.69 µM (active),0.193 µM (active),0.0968 µM (active),8.63 µM (active)
COc1c2c(c(OC)c3c1c(=O)c1ccccc1n3C)OCO2,inactive,inactive,inactive,inactive
COC(=O)c1ccc(=O)c2nc3/c(=C/O)c(O)cc(=O)c3[nH]c12,inactive,inactive,inactive,inactive
COc1cc2c(cc1OC)-c1cc3ccc4c(c3c[n+]1CC2)OCO4,inactive,inactive,inactive,inactive
C[C@@H](O)CCCCn1c(=O)c2c(ncn2C)n(C)c1=O,inactive,inactive,inactive,inactive
CC(C)(O)[C@H](O)Cc1cc2ccc(=O)oc2cc1O[C@@H]1O[C@H](CO)[C@@H](O)[C@H](O)[C@H]1O,inactive,inactive,inactive,inactive
O=CN(O)CCCP(=O)(O)O,inactive,inactive,inactive,inactive
Cc1cc(=O)oc2cc3c(cc12)OCO3,inactive,inactive,inactive,inactive
CCCO,inactive,inactive,inactive,inactive
COc1cc(C(=O)OC2C[C@H]3CC[C@@H](C2)N3)ccc1O (stereo partly drawn),inactive,inactive,inactive,inactive
OC[C@H]1O[C@H](OCc2ccccc2)[C@H](O[C@@H]2OC[C@@H](O)[C@H](O)[C@H]2O)[C@@H](O)[C@@H]1O,inactive,inactive,inactive,inactive
C=C(C)C(COc1c2occc2cc2ccc(=O)oc12)OC(C)(C)C(O)COc1c2occc2cc2ccc(=O)oc12 (stereo not drawn),inactive,inactive,inactive,inactive
